Results taken from PubChem BioAssay (NCATS).
Records with an inconclusive call do not appear. Values without a mark were called inactive. The source made the active and inactive calls. Calls come from the whole dose curve.

assay: Cell Viability - SK-N-SH (AID 435); conditions: SK-N-SH neuroblastoma cell viability qHTS
Procedure, shortened: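 qHTS cytotoxicity: CellTiter-Glo ATP luminescence after 40 h compound exposure of human neuroblastoma SK-N-SH cells at 37 °C. AC50 derived by Hill-equation fitting, with DMSO as basal and 100 uM tamoxifen as full inhibition.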
Potency is the fitted concentration of half-maximal effect.

| SMILES | Potency |
| --- | --- |
| Cc1ccc(OP(=O)(Oc2ccc(C)cc2)Oc2ccc(C)cc2)cc1 | > 92 µM |
| Nc1ccc(Cc2ccc(N)c(Cl)c2)cc1Cl | > 92 µM |
| CN(C)c1ccc(N(C)C)cc1 | > 92 µM |
| Brc1ccc(Oc2ccc(Br)cc2Br)c(Br)c1 | > 92 µM |
| O=[N+]([O-])c1c(Cl)c(Cl)c(Cl)c(Cl)c1Cl | > 92 µM |
| ClCC(Cl)Cl | > 92 µM |
| CC(C)Br | > 92 µM |
| CC(C)[N+](=O)[O-] | > 92 µM |
| CCCC[N+](=O)[O-] | > 92 µM |
| Cc1cc(-c2cc(C)c(N)c(C)c2)cc(C)c1N | > 92 µM |
| Nc1cc(Cl)ccc1O | > 92 µM |
| CCN(N=O)C(N)=O | > 92 µM |
| N#CC(Cl)(Cl)Cl | > 92 µM |
| CCCCC(CC)COC(=O)c1ccc(C(=O)OCC(CC)CCCC)c(C(=O)OCC(CC)CCCC)c1 (configuration not stated) | > 92 µM |
| O=C(O)C(Br)CBr (configuration not stated) | > 92 µM |
| Nc1c(Br)cc([N+](=O)[O-])cc1[N+](=O)[O-] | > 92 µM |

| SMILES | Potency |
| --- | --- |
| O=[N+]([O-])c1ccccc1CCl | > 92 µM |
| Cc1cc(C)cc(OP(=O)(Oc2cc(C)cc(C)c2)Oc2cc(C)cc(C)c2)c1 | > 92 µM |
| N#CC(Br)Br | > 92 µM |
| O=C(O)C(Cl)Br (configuration not stated) | > 92 µM |
| Nc1ccc([N+](=O)[O-])cc1N | > 92 µM |
| O=C(O)c1cccc(Cl)c1 | > 92 µM |
| Cc1cc(N=Nc2ccccc2C)ccc1N | > 92 µM |
| OCCCCO | > 92 µM |
| O=[N+]([O-])c1cc(Cl)c(Cl)c(Cl)c1 | > 92 µM |
| Cc1ccc2c(c1N)C(=O)c1ccccc1C2=O | > 92 µM |
| COc1ccccc1N | > 92 µM |
| CC(C)(C)OOC(=O)c1ccccc1 | > 92 µM |
| c1ccc(N=NNc2ccccc2)cc1 | > 92 µM |
| COC(C)(C)C | > 92 µM |
| C(CCOCC1CO1)COCC1CO1 (configuration not stated) | 27.7 µM |
| CN(C)c1ccc(N)cc1 | 41.7 µM (active) |
